For 28 compounds, Inhibition results are on record in ChEMBL document CHEMBL1157539, “Thousands of chemical starting points for antimalarial lead identification” (Nature, 2010).

The experiment relates to HepG2. The experiment can be described thus: GSK_TCMDC: Percent inhibition of human HepG2 cell line. Test compounds present at 10uM. The experiment is classed as functional.
With `Cc1cc2ccc(/C=C/C(=O)NC3CCC(CCN4CCc5ccc(C#N)cc5CC4)CC3)cc2[nH]1.Cl` (stereo not drawn), the Inhibition came out at 19%. Consider `CCCN1CCC=C(c2cccc(Nc3nccc(Nc4cc(OC)ccc4C)n3)c2)C1.Cl`, for which the Inhibition worked out at 15%.

Regarding `CC(C)N1CCN(C(=O)c2ccc(CNCCCN3CCN(c4cccc(Cl)c4Cl)CC3)o2)CC1.Cl`, the Inhibition amounted to 41%.

The compound `CC(C)CNCc1cccc(-c2cccc(CNc3ccc4ncccc4c3)c2)c1.O=C(O)C(F)(F)F` yielded an Inhibition of 23%. Take `CCC(C)OC(=O)C1=C(C)NC2=C(C(=O)CC(c3ccc(OC)c(OC)c3)C2)C1c1cccc(O)c1` (stereo not drawn): the Inhibition is 0%. For `CCCCn1c(C(C)Oc2ccc(Cl)cc2Cl)nc2cc(S(N)(=O)=O)ccc21` (stereo not drawn), the Inhibition is 24%. The result for `Cc1cccc2nc(-c3ccc(-c4cccc(C(=O)NCCN5CCCC5)c4)s3)[nH]c12` reads 22%; that for `COc1ccccc1-n1ccnc1SCC(=O)Nc1cc(C(F)(F)F)ccc1Cl`, 0%. Regarding `COc1ccc(-c2ccc(CNC3Cc4ccccc4C3)cc2)cc1S(=O)(=O)NCCN1CCCC1.O=C(O)C(F)(F)F`, the Inhibition was 30%. `Cc1cccc2nc(-c3ccc(-c4ccc(CN5CCN(CCC#N)CC5)cc4)cc3)[nH]c12.O=C(O)C(F)(F)F` yielded an Inhibition of 48%. The result for `CCCCCCCN1CCC(CC(=O)Nc2ccnc3ccc(OC)cc23)C(CC)C1` (stereo not drawn) reads 14%. `COc1ccc2c(c1)CC(C)(C)NC2CCCCCCCCC1NC(C)(C)Cc2cc(OC)ccc21.O=C(O)C(=O)O` (stereo not drawn) registered an Inhibition of 42%.

In turn, `Cl.O=C(Oc1ccc(C2CNCCc3c2cc(OC(=O)c2ccc(O)cc2)c(OC(=O)c2ccc(O)cc2)c3Cl)cc1)c1ccc(O)cc1` (stereo not drawn) yielded an Inhibition of 0%. For `COc1ccc(NC(=O)Nc2ccc(-c3ccncc3)c(C(F)(F)F)c2)cc1N1CCN(C)CC1`, the Inhibition was found to be 5%.

The compound `CS(=O)(=O)O.FC(F)(F)COc1ccc2ccccc2c1CCNCCCCNCCc1c(OCC(F)(F)F)ccc2ccccc12` registered an Inhibition of 99%. The compound `Cc1cccc2nc(-c3cccc(-c4cccc(NC(=O)c5cccnc5)c4)c3)[nH]c12` yielded an Inhibition of 28%. In turn, `O=C(NC1CCCCC1)N(Cc1cccc(-c2cccc(CNC3CCCC3)c2)c1)C1CCN(Cc2ccccc2)CC1.O=C(O)C(F)(F)F` displayed an Inhibition of 64%. For `CN(CCN)Cc1cccc(-c2cccc(-c3nc4cc(F)ccc4[nH]3)c2)c1.O=C(O)C(F)(F)F`, the Inhibition turned out to be 20%. As to `CN(C)CCN(C)Cc1ccc(-c2ccc(NC(=O)c3ccc(Cl)cc3)cc2)cc1.O=C(O)C(F)(F)F`, the Inhibition is 51%.

`COc1cc(C(=O)Nc2cccc(-c3cn4ccc(C)cc4n3)c2)cc(OC)c1OC` had an Inhibition of 0%. With `COc1cc(NC(=O)N2CCOC(CCN3CCC4(CCc5ccccc54)CC3)(c3ccc(Cl)c(Cl)c3)C2)cc(OC)c1OC` (stereo not drawn), the Inhibition was 17%. The result for `CC(C)c1ccc(CN(C)CCCCNC(=O)c2ccc(NC(=O)c3ccc(Cl)cc3)cc2)cc1` reads 17%; that for `COc1ccc(C=NN=c2c3ccccc3[nH]c3ccccc23)c2ccccc12`, 9%. In the case of `Cc1[nH]c(C)c(-c2ccc(-c3ccc(OC(F)(F)F)cc3)cc2)c(=O)c1Cl` it was 24%; in that of `O=C(NCC1CCC(CNCCCc2ccccc2)CC1)Nc1ccc(Cl)c(Cl)c1` (stereo not drawn), 26%.

`Nc1cc(-c2ccc(-c3cccs3)s2)nc2ccccc12` registered an Inhibition of 32%. In turn, `Cc1ccc(NC(=O)C2CCC2)cc1-c1ccc(C(=O)NCC2CC2)cc1` displayed an Inhibition of 13%. Regarding `Cc1cccc2nc(-c3ccc(-c4ccc(CN5CCN(C6CCN(C)CC6)CC5)cc4)cc3)[nH]c12.O=C(O)C(F)(F)F`, the Inhibition turned out to be 99%.
